Screening results (PubChem)
Rows were chosen to be rich in hits. Some 19% of all compounds tested hit in one or more screens of this group.
ELG1 DNA repair: qHTS screen for small molecules that inhibit ELG1-dependent DNA repair in human embryonic kidney (HEK293T) cells expressing luciferase-tagged ELG1 | HEK293T ELG1-luciferase reporter, luminescence, 16 h; DNA damage induced by 5-fluorouridine | Potency, µM (series often up to 46.1 µM), actives largely listed as inhibitors | 330,000 compounds, 2.3% hits; further: nearly all actives have a fitted effect of over 55% in size
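Reporter activity after DNA damage by 5-fluorouridine is monitored. Compound-treated cells incubate 16 hr at 37 °C, then ONE-Glo is added for 30 min before luminescence reading.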
HT1080-NT tox: qHTS for induction of synthetic lethality in tumor cells producing 2HG: qHTS for the HT-1080-NT fibrosarcoma cell line. HT-1080-NT fibrosarcoma viability, CellTiter-Glo ATP luminescence, 48 h. Potency, µM (highest dose often 46.1 µM), hits mostly cytotoxic. 360,000 compounds, 1.6% hits;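 further: NT is the 2HG producing partner of a matched IDH1 knockdown line; nearly all actives have a fitted effect of over 55% in size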
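Toxicity toward the 2HG-producing NT line was scored as %Activity, normalised to DMSO and no-cell wells, from CellTiter-Glo luminescence after 48 hours' treatment.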
HT1080 IDH1KD tx: qHTS for induction of synthetic lethality in tumor cells producing 2HG: qHTS for the HT-1080-IDH1KD cell line; HT-1080 IDH1 knockdown viability, ATP luminescence, 48 h; Potency, µM (series often up to 46.1 µM), usual class: cytotoxic; 360,000 compounds, 2% hits; AID 686971, 2013
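Cytotoxicity counter-line: IDH1KD HT-1080, 48 h, CellTiter-Glo. Curves classed by r2, magnitude and activity.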
TDP1 cell noCPT: qHTS for Inhibitors of human tyrosyl-DNA phosphodiesterase 1 (TDP1): qHTS in cells in absence of CPT | 420,000 compounds, 15% hits | DT40 Tdp1-/- hTDP1 cells, no CPT, ATP luminescence, 48 h | AID 686978, 2013 | Potency, µM (top dose mostly 46.2 µM), actives largely listed as inhibitors; further: nearly all actives have a fitted effect of over 55% in size
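Seeded 400 DT40-hTDP1 cells/well (vehicle DMSO, no 20 nM CPT); pinned compounds; ≥48 hr at 37 °C; CellTiter-Glo luminescence as viability measure.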
TDP1 cell CPT: qHTS for Inhibitors of human tyrosyl-DNA phosphodiesterase 1 (TDP1): qHTS in cells in presence of CPT. chicken DT40 Tdp1-/-;hTDP1 cells + 20 nM CPT, ATP luminescence, 48 h. Potency, µM (top dose mostly 46.2 µM), usual class: inhibitors. 420,000 compounds, 12% hits. AID 686979, 2013; further: nearly all actives have a fitted effect of over 55% in size
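Cell growth measured by CellTiter-Glo luminescence after a minimum 48 h, 37 C compound exposure with 20 nM CPT in Tdp1-knockout DT40 cells stably expressing hTDP1, seeded 400/well; qHTS titration format.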
IL-1B inflam inh: qHTS for Inhibitors of Inflammasome Signaling: IL-1-beta AlphaLISA Primary Screen; THP-1 LPS/ATP IL-1B secretion, AlphaLISA, 16 h; stronger effect = lower value; AID 743279, 2014; activity change, % at 57.5 µM; 360,000 compounds, 4.7% hits; in the data active means activity change below about -50%; inconclusive means mostly about -30% to -49%
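Secreted IL-1B measured by AlphaLISA bead assay after 16 h compound exposure of THP-1 cells; compounds (final up to 57.5 uM) added 1 h before LPS (250 ng/mL) and ATP (1.25 mM) stimulation; lower signal means less secretion.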
Hits are given with their value; i = inactive; ? = inconclusive; nt = no result given; [ ] = remark or other dose. Unless noted, the call rests on the fitted dose curve; in most records, active means well fitted curve in the direction sought with a large enough effect; inconclusive means small, poorly fitted or top-dose-only effect, or another doubt; inactive means no such curve, though single readings can be large; an effect the other way counts as inactive or inconclusive.

SMILES	ELG1 DNA repair	HT1080-NT tox	HT1080 IDH1KD tx	TDP1 cell noCPT	TDP1 cell CPT	IL-1B inflam inh
O=C(CCN1CC2CCC(CC2)C1)c1cccs1	nt	i	?	4.1µM	2.1µM	i
Clc1cccc(N2Cc3cc(N4CCOCC4)ccc3-n3nncc3C2)c1	nt	i	?	?	18µM	i
CC(Cc1ccccc1)NC(=O)CCCCC(=O)NC(C)Cc1ccccc1 (centres undefined)	i	i	i	i	i	i
CCCc1ccc(OCC(=O)Nc2ccc(Cl)cc2C(=O)c2ccccc2)cc1	nt	nt	nt	i	i	nt
Cn1cc([N+](=O)[O-])c(C(=O)Nc2ccc3c(C(F)(F)F)cc(=O)oc3c2)n1	i	?	?	i	i	-95
Cc1ccc(C(=O)C2(C)N(O)C(C)C(c3cccs3)=[N+]2[O-])cc1 (centres undefined)	i	i	?	i	i	i
CCN(CC)C(=O)c1ccc(NC(=O)c2cccc(S(=O)(=O)N3CCN(Cc4ccccc4)CC3)c2)cc1	?	i	i	13µM	18µM	?
O=C(CSc1ccc(-c2ccco2)nn1)Nc1ccccc1	?	i	i	?	i	i
Clc1cccc(N2Cc3cc(-c4ccccc4)ccc3-n3nncc3C2)c1	nt	10µM	10µM	3.7µM	2.6µM	-110
C[C@@H]1[C@H](O)[C@@H](C)/C=C/C=C/CC/C=C/C=C/C=C/C=C/[C@H](O[C@H]2O[C@@H](C)[C@H](O)[C@@H](N)[C@H]2O)CC2O[C@](O)(C[C@@H](O)[C@H](O)CC[C@@H](O)C[C@@H](O)C[C@@H](O)CC(=O)O[C@H]1C)C[C@H](O)[C@H]2C(=O)O	nt	nt	nt	i	i	nt
CC(=O)c1cc(C(C)=O)c(C)[n+](C)c1C	i	i	i	i	i	nt
COc1ccc(-n2c(C)nc3cc(C(=O)N4CCC5(CC4)OCCO5)ccc32)cc1	i	?	?	?	?	i
CC1CCN(c2cc(Br)c([N+](=O)[O-])cc2F)CC1	i	i	i	?	?	i
S=P(NCCNP(=S)(N1CC1)N1CC1)(N1CC1)N1CC1	nt	i	i	1.3µM	i	i
COc1ccc(-c2nc3ccc(C(=O)N4CCC5(CC4)OCCO5)cc3nc2-c2ccc(OC)cc2)cc1	16µM	i	i	?	?	i
CCOP(=S)(OCC)O/N=C(\C#N)c1ccccc1	nt	nt	nt	i	i	nt
CN1C(=O)N(C)C(=O)C(CCc2ccncc2)(Cc2ccc3c(c2)OCO3)C1=O	i	i	?	16µM	?	i
Cc1cc(=O)n(-c2ccccc2)n1C	?	i	i	i	i	-66
O=C(/C=C/c1ccc(F)cc1)NC(=S)N1C[C@H]2C[C@H](C1)c1cccc(=O)n1C2	i	i	i	i	i	i
CCCc1c(-c2ccccc2F)ncn1CCc1ccccc1OC	nt	?	?	2.6µM	3.7µM	-70
COC(=O)C1(C(=O)O)Cc2cc([N+](=O)[O-])ccc2N2CCCC21 (centres undefined)	i	i	i	i	i	i
CCC12C=CCN3CCC4(c5ccc(OC)cc5N(C)C4[C@@](O)(C(=O)OC)C1OC(C)=O)C32 (some centres undefined)	nt	nt	nt	i	i	nt
NCC(=O)c1ccc(Br)cc1	nt	nt	nt	i	i	nt
COc1ccccc1C1Nc2ccccc2-n2c(-c3ccccc3)c3c(=O)n(C)c(=O)n(C)c3c21 (centres undefined)	nt	nt	nt	6.5µM	i	nt
